Screening results (PubChem)
In the library only some 2.4% were active in any assay of this set; here they are far more common.
Rpn11 inh – Rpn11 (PSMD14) deubiquitinase inhibitors, primary screen, biochemical, fluorescence polarization, uHTS; 26S proteasome non-ATPase regulatory subunit 14 (Homo sapiens), O00487; human 26S proteasome, Ub4-pepOG fluorescence polarization; 20S core pre-blocked with epoxomicin; inhibition, % at 20 µM; actives 0.59% (n = 360,000);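 active = inhibition at 20 µM, scaled to each plate's controls, above about 33%, limit read from the data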
NadD inh – inhibitors of S. aureus NadD, primary screen, biochemical, colorimetric, uHTS; Nicotinate-nucleotide adenylyltransferase NadD (Staphylococcus aureus N315); actives 0.78% (n = 360,000); purified NadD enzyme, colorimetric absorbance read-out; inhibition, % at 20 µM; in the data active = inhibition above about 26%
PP1 counter – PP1-alpha phosphatase inhibitors, primary screen, counter-screen for PP5 inhibitor project, biochemical, fluorescence, OMFP substrate, single point | inhibition, % at 6.7 µM | actives 0.9% (n = 320,000) | purified PP1alpha;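 active = inhibition above the mean inhibition of all tested compounds plus 3 SD, computed separately for each screening campaign, cut at about 15% in these data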
PP5 primary – PP5 phosphatase inhibitors, primary screen, biochemical, fluorescence. inhibition, % at 6.7 µM. purified PP5c, OMFP substrate fluorescence. AID 1987, 2009. actives 0.18% (n = 320,000). Serine/threonine-protein phosphatase 5 (Homo sapiens), P53041;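 active = inhibition above the campaign's mean inhibition across all tested compounds plus 3 SD, cut at about 9.5% in these data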;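 note: 0% = DMSO only and 100% = 100 µM cantharidin control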
PREPL inhibitor – PREPL enzyme inhibitors, primary screen, biochemical, fluorescence polarization; Prolyl endopeptidase-like (Homo sapiens), Q4J6C6; AID 2751, 2010; inhibition, % at 5.96 µM; actives 0.68% (n = 320,000); recombinant PREPL, fluorescence polarization activity-based probe; in the data active = inhibition above about 43%;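 note: 0% = enzyme with DMSO and 100% = wells lacking enzyme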
Target sequence (Q4J6C6 whole entry, looked up): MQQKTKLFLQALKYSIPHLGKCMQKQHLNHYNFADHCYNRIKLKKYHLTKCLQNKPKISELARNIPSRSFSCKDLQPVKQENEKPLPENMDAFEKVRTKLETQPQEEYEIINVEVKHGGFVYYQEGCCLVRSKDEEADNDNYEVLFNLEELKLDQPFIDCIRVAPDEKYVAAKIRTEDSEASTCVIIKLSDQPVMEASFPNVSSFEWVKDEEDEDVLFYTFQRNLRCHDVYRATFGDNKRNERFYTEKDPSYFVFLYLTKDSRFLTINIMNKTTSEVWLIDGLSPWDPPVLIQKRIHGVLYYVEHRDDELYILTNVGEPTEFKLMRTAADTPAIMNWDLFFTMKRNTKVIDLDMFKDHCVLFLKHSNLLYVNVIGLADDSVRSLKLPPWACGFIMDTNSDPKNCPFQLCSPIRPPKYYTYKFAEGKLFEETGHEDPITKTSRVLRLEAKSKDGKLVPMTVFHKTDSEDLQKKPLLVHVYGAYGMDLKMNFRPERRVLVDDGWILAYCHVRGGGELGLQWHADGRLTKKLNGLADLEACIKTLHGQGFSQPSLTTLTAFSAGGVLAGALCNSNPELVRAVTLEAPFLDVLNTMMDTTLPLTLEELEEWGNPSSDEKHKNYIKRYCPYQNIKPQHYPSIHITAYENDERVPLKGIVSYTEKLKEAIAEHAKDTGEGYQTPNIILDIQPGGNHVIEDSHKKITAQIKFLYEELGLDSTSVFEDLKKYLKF
NadD inh conf – inhibitors of S. aureus NadD, confirmation, biochemical, colorimetric, single concentration. actives 13% (n = 2,000). inhibition, % at 20 µM. purified S. aureus NadD, colorimetric enzyme assay. shares compounds with NadD inh; in the data active = inhibition mostly above about 42%, no sharp cut-off; inactive = mostly below about 42%
* hit, by the source's call.

How did CC(=NNC(N)=S)c1ccc2cc3c(cc2c1)OCO3 do in these assays?
Rpn11 inh: -2; NadD inh: 16

How did CC(C)(C)OC(=O)NCc1ccc(NC(=O)c2nc[nH]c2C(=O)NCCCCCCNC(=O)c2[nH]cnc2C(=O)Nc2ccc(CNC(=O)OC(C)(C)C)cc2)cc1 do in these assays?
Rpn11 inh: 7; NadD inh: 39*; PREPL inhibitor: 2; NadD inh conf: 14

What do the screens show for `C#CCN(C[C@H]1[C@H](OC(=O)NCc2ccccc2F)[C@H](OC(=O)NCc2ccccc2F)C[C@H]2C(=O)N(c3ccccc3)C(=O)[C@@H]12)S(=O)(=O)c1ccc(C)cc1`?
Rpn11 inh: 5; NadD inh: 30*; NadD inh conf: 40

How did O=C(COc1ccccc1)NCC(c1ccco1)N1CCCCC1 (stereo not drawn) do in these assays?
Rpn11 inh: 1; NadD inh: 0; PP1 counter: -5; PP5 primary: 1; PREPL inhibitor: 8

Results for CCOC(=O)C1(C)CCCN(C(=O)c2cccnc2)C1 (stereo not drawn) ?
Rpn11 inh: 6; NadD inh: 3

Results for CCOC(=O)C1CCCN(C(=O)c2cccc(Cl)c2)CC1 (stereo not drawn) ?
Rpn11 inh: -6; NadD inh: -1

How did CN(C)CCNC(=O)c1c(NC(=O)c2ccccc2)sc2c1CCCC2 do in these assays?
Rpn11 inh: -4; NadD inh: -11; PP1 counter: 0; PP5 primary: 0; PREPL inhibitor: 22

Results for O=C1C=C(Nc2ccc(Cl)cc2)CC(c2ccc(Cl)cc2)C1 (stereo not drawn) ?
Rpn11 inh: -11; NadD inh: 17; PP1 counter: 7; PP5 primary: 4; PREPL inhibitor: -27

What do the screens show for `Oc1ccc(C[C@H]2CNC(=S)N2C[C@H]2CCCN2C[C@H](Cc2ccccc2)N2C[C@H](Cc3ccc(O)cc3)N(CCc3ccccc3)C2=S)cc1`?
Rpn11 inh: -6; NadD inh: 46*; NadD inh conf: 43

What do the screens show for `COc1ccc(/C=N\NS(=O)(=O)c2ccc(Br)cc2)cc1COc1ccccc1[N+](=O)[O-]`?
Rpn11 inh: -4; NadD inh: 46*; PP1 counter: -3; PP5 primary: 1; PREPL inhibitor: -9; NadD inh conf: 27

Results for O=C(/C=C/c1ccco1)Oc1cc(Br)cc(/C=N/NC(=O)c2ccccc2O)c1 ?
Rpn11 inh: 1; NadD inh: 38*; PP1 counter: 4; PP5 primary: 4; PREPL inhibitor: 6; NadD inh conf: 36

Results for Cc1ccc(-n2c(O)c(C=Nc3ccccc3-c3n[nH]c(=S)[nH]c3=O)c3ccccc3c2=O)cc1C ?
Rpn11 inh: 7; NadD inh: 39*; NadD inh conf: 62*

How did O=c1cc(O)c2sc(Nc3ccc(Cl)c(F)c3)nc2[nH]1 do in these assays?
Rpn11 inh: 36; NadD inh: 38*; PP1 counter: 4; PP5 primary: -2; PREPL inhibitor: 12; NadD inh conf: 8

Results for Cc1ccc(Nc2nc(-c3sc(NC(=O)c4ccco4)nc3C)cs2)cc1 ?
Rpn11 inh: 26; NadD inh: 33*; PP1 counter: -1; PP5 primary: 2; PREPL inhibitor: 15; NadD inh conf: 41

What do the screens show for `Cc1ccc(-n2c(O)c(C=Nc3ccccc3-c3n[nH]c(=S)[nH]c3=O)c3ccccc3c2=O)c(C)c1`?
Rpn11 inh: 15; NadD inh: 32*; PP1 counter: 8; PP5 primary: 3; PREPL inhibitor: 9; NadD inh conf: 37

How did CCNc1sc(C(=O)c2cccs2)c(N)c1-c1nc2ccccc2s1 do in these assays?
Rpn11 inh: 11; NadD inh: 30*; PP1 counter: 3; PP5 primary: 2; PREPL inhibitor: 10; NadD inh conf: 0

What do the screens show for `O=C(NC(=S)Nc1cccc(S(=O)(=O)NC2=NCCC2)c1)c1cc(-c2ccco2)nc2ccccc12`?
Rpn11 inh: -49; NadD inh: 41*; PP1 counter: 9; PP5 primary: 2; PREPL inhibitor: 16; NadD inh conf: 52*

Results for CCN(C(=O)Cn1nc(C)c([N+](=O)[O-])c1C)c1c(N)n(Cc2ccccc2)c(=O)[nH]c1=O ?
Rpn11 inh: -6; NadD inh: -1; PP1 counter: -6; PP5 primary: 0; PREPL inhibitor: -2

How did CC(C)OCCc1cccc[n+]1[O-] do in these assays?
Rpn11 inh: 6; NadD inh: 8

How did COc1ccccc1N1CCN(c2ncc(C(=O)N3CCN(c4cccc(Cl)c4)CC3)c3ccccc23)CC1 do in these assays?
Rpn11 inh: 0; NadD inh: 34*; PP1 counter: -5; PP5 primary: 2; PREPL inhibitor: 11; NadD inh conf: 2

What do the screens show for `COc1cc(CO)ccc1OCC(=O)N1CCc2ccccc21`?
Rpn11 inh: 0; NadD inh: -3; PP1 counter: -1; PP5 primary: 0; PREPL inhibitor: 22

What do the screens show for `CCOC(=O)C1=CN(CC)S(=O)(=O)NC1c1cccc(OC)c1` (stereo not drawn)?
Rpn11 inh: -1; NadD inh: 2

How did CC(=O)N1CCCc2cc(S(=O)(=O)N3CCC(C)CC3)ccc21 do in these assays?
Rpn11 inh: 3; NadD inh: 2; PP1 counter: -1; PP5 primary: 0; PREPL inhibitor: 1

Results for Cc1nc(/N=C(\N)NC(=O)N2c3ccccc3Sc3ccccc32)nc2ccccc12 ?
Rpn11 inh: 2; NadD inh: 31*; PP1 counter: -2; PP5 primary: -2; PREPL inhibitor: -1; NadD inh conf: 20

What do the screens show for `Cc1cccc(C)c1-n1nnnc1C(c1ccnc2ccccc12)N1CCCN(C(=O)OC(C)(C)C)CC1` (stereo not drawn)?
NadD inh: 4

How did CC(C)Cc1ccc(-c2cc3nc(NCCCn4ccnc4)ccn3n2)cc1 do in these assays?
Rpn11 inh: 8; NadD inh: 18

Results for O=C(Nc1nnc(SCc2ccc(F)cc2)s1)C1Cc2ccccc2CN1C(=O)c1ccco1 (stereo not drawn) ?
Rpn11 inh: 10; NadD inh: 60*; PP1 counter: 11; PP5 primary: 4; PREPL inhibitor: -22; NadD inh conf: 52*
